PubChem BioAssay (EPA / NIEHS)
Records with an inconclusive call do not appear. Calls of active or inactive are those of the source. How the source made its calls: active means hit-call score of the fitted dose curve at least 0.9, where 1 is the maximum; inconclusive means response in the unintended direction; inactive means score below 0.9.

target: human Phosphatase and Tensin Homolog (PTEN), PTEN (gene 5728) (UniProt P60484); assay: NVS_ENZ_hPTEN: NovaScreen (NVS) Enzymatic Assay for human Phosphatase and Tensin Homolog (PTEN) (AID 2283203)
Sequence (P60484 whole entry, looked up): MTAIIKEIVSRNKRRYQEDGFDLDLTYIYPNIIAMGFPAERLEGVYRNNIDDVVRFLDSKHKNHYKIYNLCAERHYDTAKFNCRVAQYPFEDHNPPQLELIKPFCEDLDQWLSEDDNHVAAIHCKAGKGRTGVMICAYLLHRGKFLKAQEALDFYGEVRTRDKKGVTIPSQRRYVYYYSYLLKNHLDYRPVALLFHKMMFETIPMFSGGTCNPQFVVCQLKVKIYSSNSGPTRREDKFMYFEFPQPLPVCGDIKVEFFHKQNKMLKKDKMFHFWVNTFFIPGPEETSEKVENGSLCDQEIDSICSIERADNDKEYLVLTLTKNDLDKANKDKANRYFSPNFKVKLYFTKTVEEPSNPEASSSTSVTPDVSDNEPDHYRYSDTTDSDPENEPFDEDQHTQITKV
Protocol: NVS_ENZ_hPTEN is a biochemical, single-readout assay that uses extracted gene-proteins in a cell-free assay. Measurements were taken 1 hour after chemical dosing in a 384-well plate.NVS_ENZ_hPTEN is one of one assay component(s) measured or calculated from the NVS_ENZ_hPTEN assay. It is designed to make measurements of enzyme activity, a form of enzyme reporter, as detected with fluorescence intensity signals by Fluorescence and electrophoretic mobility shift technology.Data from the assay component NVS_ENZ_hPTEN was analyzed into 1 assay endpoint. This assay endpoint, NVS_ENZ_hPTEN, was analyzed in the positive analysis fitting direction relative to DMSO as the negative control and baseline of activity. Using a type of enzyme reporter, loss-of-signal activity can be used to understand changes in the enzymatic activity as they relate to the gene PTEN. Furthermore, this assay endpoint can be referred to as a primary readout, because this assay has produced multiple assay endpoints where this one serves a enzymatic activity function. To generalize the intended target to other relatable targets, this assay endpoint is annotated to the phosphatase intended target family, where the subfamily is dual-specific phosphatase.
Binding assays used specific radioligands (tritiated, iodinated) with non-radioactive competitive displacement ligands in agonist or antagonist protocols (as indicated) and various reference compounds and inhibitors to titrate specific binding to receptors and transporters. Most enzyme assays (CYPs, kinases, phosphatases, proteases, HDACs) used recombinant protein and specific substrates (fluorescence mostly, some colorimetric and radioactive) and inhibitors, followed by a biochemical separation of substrate and product. All assays for the biochemical HTS were initially run in duplicate at a single concentration (10 uM for CYP450 assays and 25 uM for all others). […] Each assay was run with positive and negative controls, and concurrent controls on every plate. The follow-up (secondary) screen tested active chemical-pairs in concentration series, as well as a few additional assays not tested in the primary screen, some selected negative inactives, and several cases re-run in the concentration series for confirmatory purposes.

SMILES | outcome | AC50
N#Cc1cccnc1 | inactive | –
CCCCC(CC)COC(=O)Cl (configuration not stated) | – | 4.14 µM (active)
COCC(=O)N(c1c(C)cccc1C)[C@H](C)C(=O)OC | inactive | –
CCCCCCCCCCCCOS(=O)(=O)O | – | 21.6 µM (active)
Nc1c(Oc2ccccc2)cc(O)c2c1C(=O)c1ccccc1C2=O | inactive | –
O=C1c2ccccc2C(=O)C1C(=O)C(c1ccccc1)c1ccc(Cl)cc1 (configuration not stated) | – | 15.2 µM (active)
CC(C)O.CC(C)O.OCCN(CCO)CCO.OCCN(CCO)CCO.[Ti] | – | 0.493 µM (active)
CN(C)C(=S)S | inactive | –
Cc1ccccc1OP(=O)(Oc1ccccc1C)Oc1ccccc1C | – | 45.1 µM (active)
OC(Cc1ccccc1Cl)(Cn1[nH]cnc1=S)C1(Cl)CC1 (configuration not stated) | inactive | –
CCCCCCCCCCCCc1cccc(S(=O)(=O)O)c1 | – | 12.9 µM (active)
COc1nn(C(=O)NS(=O)(=O)c2ccccc2OC(F)(F)F)c(=O)n1C | – | 9.29 µM (active)
CC(C)(COCC1CO1)COCC1CO1 (configuration not stated) | inactive | –
C[C@]12CC[C@@H](O)C[C@@H]1CC[C@@H]1[C@@H]2CC[C@]2(C)C(=O)CC[C@@H]12 | inactive | –
Cc1ccccc1OP(=O)(Oc1ccccc1)Oc1ccccc1 | – | 44.9 µM (active)
Cc1cccc(OP(=O)(Oc2cccc(C)c2)Oc2cccc(C)c2)c1 | inactive | –
Clc1cccc(Cl)c1Cl | inactive | –
